Laboratory results as given in PubChem BioAssay.
The source made the active and inactive calls.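 Rule for the calls, unless noted: active = fluorescence slope higher than the sample average by over 3 SD (cut at about -0.22 in these data, passing the limit was not always enough); inactive = the rest.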

Experiments:
[1] = inhibitors of TNFa-induced NFkB p65 translocation, primary screen, imaging, HUVEC, MLSMR starter and 10KST1 sets (AID 438;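 active = inhibition above 20% together with a positive visual image hit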;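 note: compound added about 3h40 before a 20 min TNFalpha stimulation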;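 for inhibition: signal is the nuclear over cytoplasmic p65 intensity ratio per well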); settings: HUVEC TNFa-induced p65 nuclear translocation; cell count: measured here: nuclei count (cytotoxicity indicator), at 2.08 µM; inhibition: at 2 µM, stronger effect = higher value, 0% TNFa-plus-vehicle, 100% no-TNFa wells
[2] = reduction of polyQ htt aggregates in cells – imaging, exon1htt(103Q)mCFP cells, high-content imaging, primary screen (AID 483;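 active = visual image review flags a hit and inhibition of aggregation exceeds 20%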;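 note: compound exposure lasted 3 days before fixation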;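 for nuclei count: percent of the per-plate median nuclei count of sample wells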); settings: exon1htt(103Q)mCFP cell line, aggregate imaging, at 2 µM; inhibition of aggregation: stronger effect = higher value; nuclei count: measured here: cell count, toxicity
[3] = endothelial E-selectin expression blockers – imaging, HUVEC, immunofluorescence, MLSMR starter and 10KST1 sets, primary screen (AID 487;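 active = visually confirmed hit in the image check and inhibition above 20%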;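 for inhibition: signal is fraction of cell area covered by stained E-selectin grains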;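 for nuclei count: 100% = median nuclei count of all wells on the same plate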); settings: HUVEC TNFalpha-induced E-selectin immunofluorescence imaging, at 2 µM; inhibition: stronger effect = higher value; nuclei count: measured here: cell number, toxicity
[4] = molecular target: Voltage-gated potassium channel subunit beta-2 (Rattus norvegicus) (UniProt P62483); experiment: inhibitors of rat Kvbeta2 reductase activity – biochemical, NADPH fluorescence, primary screen (AID 622); settings: recombinant KvBeta, 4-cyanobenzaldehyde reduction, at 10 µM, stronger effect = higher value;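 note: slope of raw intensity against log time taken from 70 to 1610 s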
[5] = molecular target: Voltage-gated potassium channel subunit beta-2 (Rattus norvegicus) (UniProt P62483); experiment: enhancers of rat Kvbeta2 NADPH turnover – biochemical, NADPH fluorescence, primary screen (AID 623;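 active = NADPH fluorescence slope more negative than the mean of all samples by about 3 SD, 99.7% confidence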;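 note: fluorescence intensity change per second fitted from 20 to 320 s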); settings: Recombinant KvBeta, NADPH fluorescence decrease slope, 10 min; at 10 µM; stronger effect = lower value
[6] = molecular target: Alpha-2C adrenergic receptor (Homo sapiens) (UniProt P18825); experiment: compounds altering alpha2C-coupled GIRK flux – cell-based, HEK293 alpha2C/GIRK1/2, thallium flux, primary screen (AID 624;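 active = fluorescence slope after compound addition differing from the mean of all screened samples at 99.7% confidence, in either direction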;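 note: slope of fluorescence ratio to pre-addition baseline per second over 15 to 24 s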); settings: thallium flux BTC fluorescence, at 10 µM, actives lie on both sides
[7] = blockers of RIG-like receptor reporter activation – cell-based, Sendai virus stimulus, luciferase, 10K MLSCN set, TLR/RLR signaling modifier project, primary screen (AID 602276;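 active = inhibition at or above 50% at 10 µM; inactive = inhibition below 50%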;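 note: firefly luciferase from ISG56 promoter only with Renilla not read in this screen; 0% = Sendai virus plus DMSO and 100% = medium plus DMSO without virus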); settings: HEK293 RL24 IRF3 luciferase reporter, at 10 µM, stronger effect = higher value
[8] = TLR3 IRF3 reporter activation blockers – cell-based, poly I:C stimulus, luciferase, 10K MLSCN set, primary screen (AID 602277;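 active = inhibition of the reporter signal at or above 50%; inactive = inhibition below 50%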); settings: HEK293-TLR3 RL24 IRF3 luciferase reporter, at 10 µM, stronger effect = higher value

Alpha-2C adrenergic receptor (Homo sapiens), sequence (P18825 whole entry, looked up): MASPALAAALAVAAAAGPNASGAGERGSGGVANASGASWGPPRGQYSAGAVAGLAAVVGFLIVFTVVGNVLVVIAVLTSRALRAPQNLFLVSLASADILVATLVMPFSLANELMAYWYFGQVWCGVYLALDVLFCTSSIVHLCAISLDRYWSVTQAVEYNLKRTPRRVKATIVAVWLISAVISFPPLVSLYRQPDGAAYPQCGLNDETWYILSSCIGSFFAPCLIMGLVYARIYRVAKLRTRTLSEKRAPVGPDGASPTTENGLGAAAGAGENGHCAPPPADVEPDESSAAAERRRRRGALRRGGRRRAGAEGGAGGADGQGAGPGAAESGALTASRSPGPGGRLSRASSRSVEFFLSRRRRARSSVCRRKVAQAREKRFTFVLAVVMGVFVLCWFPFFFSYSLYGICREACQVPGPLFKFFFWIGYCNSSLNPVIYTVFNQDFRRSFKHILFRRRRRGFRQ
Voltage-gated potassium channel subunit beta-2 (Rattus norvegicus), sequence (P62483 whole entry, looked up): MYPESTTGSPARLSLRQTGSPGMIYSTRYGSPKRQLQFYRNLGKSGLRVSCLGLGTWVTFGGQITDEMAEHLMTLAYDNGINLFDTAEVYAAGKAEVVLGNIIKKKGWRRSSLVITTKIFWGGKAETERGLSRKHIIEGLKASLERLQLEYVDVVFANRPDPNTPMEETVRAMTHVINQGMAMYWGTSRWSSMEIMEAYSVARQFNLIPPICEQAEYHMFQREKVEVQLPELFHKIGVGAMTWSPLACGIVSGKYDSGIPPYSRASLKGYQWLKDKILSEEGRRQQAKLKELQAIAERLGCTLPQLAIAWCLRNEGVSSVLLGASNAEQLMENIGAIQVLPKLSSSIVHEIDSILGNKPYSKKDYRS

Row | SMILES | cell count [1] | inhibition [1] | inhibition of aggregation [2] | nuclei count [2] [%] | inhibition [3] | nuclei count [3] [%] | fluorescence slope [4] | NADPH fluorescence slope [5] | slope [6] | inhibition [7] | inhibition [8]
1 | CCc1ccc(C(=O)NC2CCCCC2)s1 | 355 | -1.2% (inactive) | 0.6% (inactive) | 98.5 | 11.7% (inactive) | 104 | -0.523 (inactive) | -4.3e-05 (inactive) | 0.00428 (inactive) | -41.5% (inactive) | -96.5% (inactive)
2 | O=C1c2ccccc2C(Nc2ccc(F)cc2F)N1CCN1CCOCC1 (stereo not drawn) | 791 | 1.8% (inactive) | 19.4% (inactive) | 101 | -46.2% (inactive) | 124 | -0.416 (inactive) | -3.1e-05 (inactive) | 0.00478 (inactive) | 13.8% (inactive) | 38.8% (inactive)
3 | CC(C)(C)NC(=O)COC(=O)c1snc(C(=O)NC2CCCCC2)c1N | 236 | 13.3% (inactive) | 3.3% (inactive) | 99.5 | -55.6% (inactive) | 96.2 | -0.586 (inactive) | 2.8e-05 (inactive) | 0.00501 (inactive) | 9.79% (inactive) | -26% (inactive)
4 | O=C(Cc1c(F)cccc1Cl)Nc1ccncc1 | 285 | 4.3% (inactive) | 1% (inactive) | 104 | -34.2% (inactive) | 124 | -0.334 (inactive) | 2.5e-05 (inactive) | 0.00621 (inactive) | 12.9% (inactive) | 11.9% (inactive)
5 | Cc1nc2ccccc2n1CCC(=O)Nc1cccc(F)c1 | 606 | -4.8% (inactive) | 0.2% (inactive) | 100 | -23.9% (inactive) | 110 | -0.303 (inactive) | 9.1e-07 (inactive) | 0.00551 (inactive) | 16.2% (inactive) | 4.83% (inactive)
6 | CCOc1ccc2oc(-c3ccccc3)c(C(=O)N3CCN(CCO)CC3)c2c1 | 649 | -14.6% (inactive) | 2.8% (inactive) | 89.6 | -37.2% (inactive) | 112 | -0.584 (inactive) | 1.9e-05 (inactive) | 0.00775 (inactive) | 15.9% (inactive) | 34% (inactive)
7 | CCOP(=O)(c1ccc(N(C)C)cc1)C(O)c1c(Cl)cccc1Cl (stereo not drawn) | 220 | -3.5% (inactive) | 20% (inactive) | 99.5 | -64.5% (inactive) | 96.2 | -0.521 (inactive) | -3.5e-05 (inactive) | 0.00411 (inactive) | 12.4% (inactive) | 19.2% (inactive)
8 | O=C(CSc1nc2ccccc2[nH]1)c1ccc2c(c1)OCO2 | 673 | 2.4% (inactive) | -4% (inactive) | 102 | -2.6% (inactive) | 100 | -0.471 (inactive) | -1.2e-05 (inactive) | 0.00599 (inactive) | 18.8% (inactive) | -39.5% (inactive)
9 | O=C(CN1C(=O)c2ccccc2S1(=O)=O)Nc1ccc(S(=O)(=O)N2CCCCCC2)cc1 | 727 | -2.6% (inactive) | -11.1% (inactive) | 99.9 | -91.2% (inactive) | 107 | -0.489 (inactive) | -5.4e-05 (inactive) | 0.00568 (inactive) | 4.06% (inactive) | 19.5% (inactive)
10 | CCOC(=O)c1sc(NC(=O)c2c(C)nn(Cc3ccccc3)c2C)cc1C | 395 | -7.8% (inactive) | 42.3% (active) | 60 | -20.6% (inactive) | 106 | -0.448 (inactive) | -0.000126 (inactive) | 0.00542 (inactive) | -9.51% (inactive) | -3.87% (inactive)
11 | Nc1ccc(-n2c(N)c(C(=O)NCc3ccc4c(c3)OCO4)c3nc4ccccc4nc32)cc1 | 334 | -17.4% (inactive) | 16.7% (inactive) | 93.9 | -16.4% (inactive) | 117 | -0.476 (inactive) | -3e-05 (inactive) | 0.00435 (inactive) | 20.1% (inactive) | 3.26% (inactive)
12 | CCOC(=O)N1CCN(Cc2cc(=O)oc3ccc4ccccc4c23)CC1 | 472 | 16.9% (inactive) | 11.2% (inactive) | 93.3 | -64% (inactive) | 113 | -0.408 (inactive) | 8.3e-06 (inactive) | 0.0055 (inactive) | 16.9% (inactive) | 21.7% (inactive)
13 | CC(=O)N1CCc2c(sc(NC(=O)c3ccc(S(=O)(=O)N(C)C)cc3)c2C#N)C1 | 660 | -0.8% (inactive) | 18.5% (inactive) | 87.4 | 7.9% (inactive) | 93 | -0.52 (inactive) | -3.5e-05 (inactive) | 0.0064 (inactive) | -4.77% (inactive) | 22.6% (inactive)
14 | COc1ccc(C(=O)CSc2nc(C)cc(=O)[nH]2)cc1 | 291 | 6.5% (inactive) | 13.9% (inactive) | 92.1 | 43.1% (inactive) | 98.7 | -0.506 (inactive) | 2.1e-06 (inactive) | 0.0048 (inactive) | 14.8% (inactive) | 9.5% (inactive)
15 | CCC(=O)Nc1cc(C(=O)NCC2CCCN2CC)c(OC)cc1N(C)C (stereo not drawn) | 448 | -0.5% (inactive) | -23.1% (inactive) | 98.8 | -37.7% (inactive) | 104 | -0.525 (inactive) | 1.6e-05 (inactive) | 0.00562 (inactive) | 0.262% (inactive) | 6.05% (inactive)
16 | C/C(N)=C(/C#N)C(=O)COC(=O)c1cc(S(=O)(=O)N2CCCCC2)ccc1C | 508 | 7.7% (inactive) | -28.1% (inactive) | 104 | 12.6% (inactive) | 85.7 | -0.366 (inactive) | 1.2e-05 (inactive) | 0.00665 (inactive) | 7.49% (inactive) | 6.72% (inactive)
17 | CC(C)c1nnc(NC(=O)Cc2cccs2)s1 | 640 | 3.4% (inactive) | 8.9% (inactive) | 114 | -47.3% (inactive) | 105 | -0.513 (inactive) | -1.8e-05 (inactive) | 0.00736 (inactive) | 0.388% (inactive) | 22.9% (inactive)
18 | O=C(c1ncc[nH]1)c1ccccc1C(=O)N1CCOCC1 | 399 | 15.2% (inactive) | 27.9% (inactive) | 111 | -232% (inactive) | 116 | -0.515 (inactive) | -0.000166 (inactive) | 0.00482 (inactive) | -6.47% (inactive) | 4.36% (inactive)
19 | O=C(CN(Cc1ccc(F)cc1)C(=O)Cn1nnc2ccccc21)NCC1CCCO1 (stereo not drawn) | 438 | -6.8% (inactive) | 5.8% (inactive) | 107 | -33% (inactive) | 84 | -0.434 (inactive) | 7.2e-05 (inactive) | 0.00612 (inactive) | 13.2% (inactive) | 26.1% (inactive)
20 | Cc1noc(/C=C/N(C)C)c1S(=O)(=O)N1CCCC(C(=O)N2CCCCC2)C1 (stereo not drawn) | 709 | 9.1% (inactive) | -0.1% (inactive) | 80.5 | -79.5% (inactive) | 117 | -0.516 (inactive) | -3.8e-05 (inactive) | 0.00526 (inactive) | 7.18% (inactive) | 28.7% (inactive)
21 | C=CCn1c(Cc2cccs2)nnc1SCC(=O)Nc1ccc(OC)c(OC)c1 | 268 | 4% (inactive) | 19.5% (inactive) | 87.7 | -26.5% (inactive) | 134 | -0.445 (inactive) | -1.9e-05 (inactive) | 0.00229 (inactive) | 13.5% (inactive) | 26.6% (inactive)
22 | CCN(CC)S(=O)(=O)c1ccc(Cl)c(C(=O)OC)c1 | 456 | -5% (inactive) | 0.1% (inactive) | 87.5 | 8.3% (inactive) | 123 | -0.493 (inactive) | -2.2e-05 (inactive) | 0.00748 (inactive) | 20.5% (inactive) | 21.4% (inactive)
23 | CCN(CC)CCCNC1CCS(=O)(=O)C1 (stereo not drawn) | 730 | -7.4% (inactive) | 10.5% (inactive) | 126 | -19.7% (inactive) | 118 | -0.502 (inactive) | -6.6e-05 (inactive) | 0.00536 (inactive) | 2.02% (inactive) | 13.2% (inactive)
24 | Cc1c[nH]c2cccc(OCC(O)CNC(C)(C)C)c12 (stereo not drawn) | 324 | -1.6% (inactive) | 15.3% (inactive) | 95.2 | -4.9% (inactive) | 123 | -0.454 (inactive) | 1.3e-05 (inactive) | 0.00547 (inactive) | 12.1% (inactive) | 27.1% (inactive)
25 | Cc1ccc(S(=O)(=O)CCC(=O)Nc2ccc3c(c2)OCO3)cc1 | 666 | -12.2% (inactive) | -1.1% (inactive) | 131 | -26.9% (inactive) | 115 | -0.587 (inactive) | -6.2e-05 (inactive) | 0.00603 (inactive) | -0.686% (inactive) | 12.3% (inactive)
26 | Cc1ccc2nc(-c3ccc(S(=O)(=O)N4CCOCC4)cc3)cn2c1 | 591 | -9.3% (inactive) | -9.3% (inactive) | 96.7 | 7.4% (inactive) | 89.1 | -0.0874 (active) | 1e-05 (inactive) | 0.00713 (inactive) | 5.63% (inactive) | -13.9% (inactive)
27 | Fc1cccc2sc(Nc3nnc(-c4ccco4)o3)nc12 | 404 | -3.6% (inactive) | 2.5% (inactive) | 109 | -0.9% (inactive) | 94.5 | -0.501 (inactive) | -4.9e-05 (inactive) | 0.0148 (active) | -39.7% (inactive) | -83% (inactive)
28 | CN1C(=O)C(O)(CC(=O)c2ccccc2O)c2cc(Br)ccc21 (stereo not drawn) | 608 | 3.4% (inactive) | -2.8% (inactive) | 63.4 | -59.3% (inactive) | 124 | -0.439 (inactive) | -6e-05 (inactive) | 0.00404 (inactive) | 7.07% (inactive) | 55.8% (active)
